Assay [1] in a line: qHTS drug screen for cell cycle checkpoint inhibitors in PARPi-resistant BRCA-mutant ovarian cancer cell lines. (AID 1963452; calls by dose curve). The note with it: PEO1/OlaR viability, CellTiter-Glo luminescence, 96 h, stronger effect = lower value. Summed up: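 PEO1, PEO4 and PEO1/OlaR ovarian cancer cells, 600 per well, exposed 96 h at 37C to a dilution series. Viability read by CellTiter-Glo luminescence, normalized to DMSO and empty wells; activity summarized as Z-AUC.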
(Quantitative high-throughput screening tests each substance at several concentrations.)

Assay [2] can be described thus: qHTS for identification of novel therapeutic agents for treatment of microphthalmiaassociated transcription factor (MiT) renal cell carcinoma (RCC) (AID 1963991). Conditions: CellTiter-Glo, 48 h, stronger effect = lower value. The essentials: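 Three TFE3-fusion RCC lines (UOK109, UOK124, UOK145), 500 cells/well in complete medium, were treated with MIPE 4.0 compounds for 48 hours at 37 C. Viability was by CellTiter-Glo luminescence, normalized to DMSO (100%) and empty wells (0%); curves fitted over 11 concentrations.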

Assay [3] can be described thus: qHTS profiling for inhibitors of Plasmodium falciparum proliferation (AID 504749).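 Also: 0% = DMSO vehicle and full inhibition = artemisinin control; nearly all actives have a fitted effect of over 60% in size.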 The note with it: P. falciparum in erythrocytes, SYBR Green DNA, 72 h. Summed up: (§1)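 Infected RBCs, 0.3% parasitemia/2.5% Hct final; cpd 72 h, 37 C, 5% CO2; lysis buffer with saponin/triton/SYBR Green I, o/n RT dark; FI 485/535; norm. to artemisinin (0.29 uM) and DMSO.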
In a further assay the test system is 3D7. Described as above. Conditions: P. falciparum in erythrocytes, SYBR Green DNA, 72 h; series mostly up to 28.7 µM. Summed up: as §1
Another assay has as its system 7G8. The assay is described as above. The note with it: P. falciparum in erythrocytes, SYBR Green DNA, 72 h; series mostly up to 28.7 µM. The essentials:
as §1

The next assay deals with AA1029. The assay is described as above. The note with it: P. falciparum in erythrocytes, SYBR Green DNA, 72 h; series mostly up to 28.7 µM. Summed up:
as §1

A further assay has as its system AS120. Described as above. Conditions: P. falciparum in erythrocytes, SYBR Green DNA, 72 h; series mostly up to 28.7 µM. Summed up:
as §1

Another assay relates to ATS189. Described as above. Conditions: P. falciparum in erythrocytes, SYBR Green DNA, 72 h; series mostly up to 28.7 µM. The essentials: as §1
Another assay deals with ATS95. The description is as above. The note with it: P. falciparum in erythrocytes, SYBR Green DNA, 72 h; series mostly up to 28.7 µM. The essentials:
as §1

The test system of the next assay is C2A. Described as above. Conditions: P. falciparum in erythrocytes, SYBR Green DNA, 72 h; series mostly up to 28.7 µM. The essentials:
as §1

For the next assay, the system named is CP185. Described as above. Conditions: P. falciparum in erythrocytes, SYBR Green DNA, 72 h; series mostly up to 28.7 µM. The essentials: as §1
[4] abbreviates: measured here: PEO1 parental Z-AUC.
Setting [5] is: TFE3-RCC UOK109 viability, measured here: UOK109 Z-AUC.
Where [6] appears, read: TFE3-RCC viability, measured here: UOK124 Z-AUC.
[7] abbreviates: TFE3-RCC viability, measured here: UOK145 Z-AUC.
Setting [8] is: at 28.7 µM (top of the series), parasite line A.
[9] abbreviates: at 28.7 µM (top of the series), parasite line B.

Inconclusive results are not listed. Calls of active or inactive are those of the source. Unless noted, calls follow the shape of the dose curve; as a rule, active = well fitted inhibition curve with a large enough effect; inconclusive = small, poorly fitted or top-dose-only effect; inactive = flat fitted curve, though single readings scatter.

The source of these data is PubChem BioAssay (NCATS).

Regarding `NC(=O)c1cccnc1`, the Z-AUC is 1.48 (inactive) in assay [1], 1.33 in assay [1] (setting [4]) and 1.21 in [1] (measured here: PEO4 Z-AUC). The results for the z-score in assay [2] (setting [5]), in assay [2] (setting [6]) and in [2] (setting [7]) were 0.739, 0.417 and -0.282, respectively. The figures for the activity, negative = inhibition in assay [3] (setting [8]) and in [3] (setting [9]) were 9.61% (inactive) and 2.45% (inactive), respectively. Besides, the Potency entry in the assay on 3D7, in the assay with 7G8, in the assay on AA1029, with AS120, with ATS189 and with ATS95 was “inactive” throughout. Besides, the Potency result in the assay with C2A and with CP185 was “inactive” throughout.

For `Nc1[nH]c(=O)ncc1F`, the Z-AUC in assay [1] is 1.66 (inactive); in assay [1] (setting [4]) it was 1.6; in assay [1] (measured here: PEO4 Z-AUC), 1.51. The values for the z-score in [2] (setting [5]), in assay [2] (setting [6]) and in [2] (setting [7]) were 0.532, 0.978 and 0.221, respectively. Moreover, the activity, negative = inhibition in assay [3] (at 12.8 µM (top of the series), parasite line A) was 6.35% (inactive); in assay [3] (at 12.8 µM (top of the series), parasite line B) it was 1.39% (inactive). The Potency result in the assay with 3D7, with 7G8, with AA1029, in the assay with AS120, in the assay on ATS189 and with ATS95 was “inactive” in each case. Moreover, the Potency result with CP185 was “inactive”.

In the case of `O=NN(CCCl)C(=O)NC1CCCCC1`, the results for the Z-AUC in assay [1], in assay [1] (setting [4]) and in assay [1] (measured here: PEO4 Z-AUC) were 0.23 (inactive), 1.4 and 1.4, respectively. The results for the z-score in assay [2] (setting [5]), in assay [2] (setting [6]) and in [2] (setting [7]) were 0.385, 1.51 and 1.28, respectively. Further, the activity, negative = inhibition is 5.42% (inactive) in [3] (setting [8]) and 5.97% (inactive) in [3] (setting [9]). Moreover, the Potency result in the assay on 3D7, in the assay with 7G8, in the assay on AA1029, in the assay on AS120, in the assay with ATS189 and in the assay with ATS95 was “inactive” each time. Also, the Potency result with C2A and in the assay with CP185 was “inactive” throughout.

Regarding `O=S(=O)(O)CCS`, the Z-AUC in assay [1] was 0.603 (inactive); in assay [1] (setting [4]) it was 1.56; in assay [1] (measured here: PEO4 Z-AUC), 1.53. Also, the z-score is -0.566 in assay [2] (setting [5]), 1.05 in assay [2] (setting [6]) and -0.757 in assay [2] (setting [7]). The activity, negative = inhibition in assay [3] (setting [8]) was 8.7% (inactive); in [3] (setting [9]) it was 5.78% (inactive). Also, the Potency result in the assay with 3D7, in the assay on 7G8, with AA1029, with AS120, in the assay with ATS189 and in the assay on ATS95 was “inactive” in each case. The Potency entry in the assay on C2A and in the assay on CP185 was “inactive” each time.

With `CC(C)(C#N)c1cc(Cn2cncn2)cc(C(C)(C)C#N)c1`, the Z-AUC was 1.1 (inactive) in [1], 1.39 in assay [1] (setting [4]) and 1.04 in assay [1] (measured here: PEO4 Z-AUC). Besides, the z-score worked out at 0.558 in assay [2] (setting [5]), 0.63 in assay [2] (setting [6]) and 0.487 in assay [2] (setting [7]). In addition, the values for the activity, negative = inhibition in assay [3] (setting [8]) and in assay [3] (setting [9]) were 5.33% (inactive) and 14.1% (inactive), respectively. The Potency entry with 3D7, in the assay with 7G8, in the assay on AA1029, in the assay on AS120, with ATS189 and in the assay with ATS95 was “inactive” throughout. For the same molecule, the Potency entry in the assay with C2A and in the assay on CP185 was “inactive” each time.

In the case of `C[C@]12C=CC(=O)C=C1CC[C@@H]1[C@@H]2C(=O)C[C@@]2(C)[C@H]1CC[C@]2(O)C(=O)CO`, the Z-AUC is -0.919 (inactive) in assay [1], -0.762 in [1] (setting [4]) and -0.828 in [1] (measured here: PEO4 Z-AUC). Besides, the z-score in [2] (setting [5]) was 1.31; in assay [2] (setting [6]) it was 1.23; in assay [2] (setting [7]), -3.21. Further, the activity, negative = inhibition is 9.08% (inactive) in assay [3] (setting [8]) and 14.6% (inactive) in assay [3] (setting [9]). In addition, the Potency result in the assay on 3D7, with 7G8, with AA1029, in the assay with AS120, in the assay on ATS189 and in the assay with ATS95 was “inactive” each time. In addition, the Potency entry with C2A and in the assay on CP185 was “inactive” throughout.

Take `O=C(O)c1cc(=O)[nH]c(=O)[nH]1`: the results for the Z-AUC in assay [1], in [1] (setting [4]) and in assay [1] (measured here: PEO4 Z-AUC) were 0.444 (inactive), -0.118 and -0.128, respectively. The z-score turned out to be 1.07 in assay [2] (setting [5]), 0.79 in assay [2] (setting [6]) and 1.38 in [2] (setting [7]). Moreover, the activity, negative = inhibition in assay [3] (setting [8]) was 24.2% (inactive); in [3] (setting [9]) it was 6.15% (inactive). Besides, the Potency entry in the assay on 3D7, in the assay on AA1029, in the assay with AS120, in the assay on ATS189, with ATS95 and with C2A was “inactive” in each case. Also, in the assay on CP185, the Potency entry was “inactive”.

On to `NC(=O)c1ccc2[nH]ccc2c1`, for which the figures for the Z-AUC in assay [1], in assay [1] (setting [4]) and in [1] (measured here: PEO4 Z-AUC) were -0.236 (inactive), -0.451 and -0.798, respectively. The results for the z-score in assay [2] (setting [5]), in assay [2] (setting [6]) and in assay [2] (setting [7]) were 0.214, 0.789 and -0.184, respectively.

For `CCCN[C@H]1CCc2nc(N)sc2C1`, the results for the Z-AUC in assay [1], in assay [1] (setting [4]) and in assay [1] (measured here: PEO4 Z-AUC) were -0.0876 (inactive), -1.06 and -0.574, respectively. Also, the values for the z-score in [2] (setting [5]), in assay [2] (setting [6]) and in assay [2] (setting [7]) were 0.498, 0.618 and 0.718, respectively. Also, the values for the activity, negative = inhibition in [3] (setting [8]) and in assay [3] (setting [9]) were 16.7% (inactive) and 18.6% (inactive), respectively. Moreover, the Potency entry with 3D7, in the assay on 7G8, in the assay on AA1029, with AS120, in the assay on ATS189 and in the assay with ATS95 was “inactive” in each case. Further, the Potency entry with C2A and with CP185 was “inactive” each time.

For the molecule `CCOCC(O)COc1ccc(NC(=O)CC[S+](C)C)cc1` (configuration not stated), the Z-AUC in assay [1] was 0.72 (inactive); in [1] (setting [4]), 0.893; in assay [1] (measured here: PEO4 Z-AUC), 1.15. Moreover, the figures for the z-score in [2] (setting [5]), in assay [2] (setting [6]) and in [2] (setting [7]) were 0.123, 0.296 and 0.104, respectively. Besides, the activity, negative = inhibition in assay [3] (setting [8]) is 8.74% (inactive); in [3] (setting [9]), 4.77% (inactive). The Potency result in the assay on 3D7, in the assay on 7G8, in the assay on AA1029, with AS120, in the assay with ATS189 and with ATS95 was “inactive” in each case. The Potency result in the assay with C2A and with CP185 was “inactive” throughout.

Turning to `O=P(O)(O)C(O)(Cc1cccnc1)P(=O)(O)O`, the Z-AUC in [1] was 0.331 (inactive); in assay [1] (setting [4]) it was 0.503; in [1] (measured here: PEO4 Z-AUC) it was 0.956. In addition, the z-score came out at 0.388 in assay [2] (setting [5]), 0.644 in [2] (setting [6]) and 0.537 in assay [2] (setting [7]). The activity, negative = inhibition in assay [3] (setting [8]) was 11.1% (inactive); in assay [3] (setting [9]), 6.62% (inactive). Further, the Potency result in the assay on 3D7, in the assay with 7G8, with AA1029, in the assay with AS120, with ATS189 and with ATS95 was “inactive” in each case. Also, the Potency result in the assay with C2A and in the assay with CP185 was “inactive” in each case.

Turning to `O=C(NCC1CN(c2ccc(N3CCOCC3=O)cc2)C(=O)O1)c1ccc(Cl)s1` (configuration not stated), the Z-AUC in assay [1] was -0.884 (inactive); in assay [1] (setting [4]), -0.579; in assay [1] (measured here: PEO4 Z-AUC), -0.444. The values for the z-score in assay [2] (setting [5]), in [2] (setting [6]) and in assay [2] (setting [7]) were 0.607, 0.69 and 0.507, respectively.

In the case of `CCN(CC)CCn1c(=O)c(Cc2ccc(OC)cc2)nc2ccccc21`, the Z-AUC in [1] is 0.658 (inactive); in assay [1] (setting [4]), 1.23; in assay [1] (measured here: PEO4 Z-AUC), 1.19. In addition, the values for the z-score in assay [2] (setting [5]), in assay [2] (setting [6]) and in [2] (setting [7]) were 0.411, 0.577 and 0.628, respectively.

Turning to `CC[C@H](NC(C)C)[C@H](O)c1ccc(O)c2[nH]c(=O)ccc12`, the results for the Z-AUC in [1], in assay [1] (setting [4]) and in assay [1] (measured here: PEO4 Z-AUC) were -0.979 (inactive), 0.0863 and 0.0233, respectively. Moreover, the z-score in assay [2] (setting [5]) turned out to be 0.709; in assay [2] (setting [6]), 0.735; in assay [2] (setting [7]) it was 1.42. Moreover, the figures for the activity, negative = inhibition in assay [3] (setting [8]) and in [3] (setting [9]) were 3.5% (inactive) and 5.44% (inactive), respectively. The Potency result with 3D7, with 7G8, in the assay on AA1029, in the assay on AS120, in the assay on ATS189 and with ATS95 was “inactive” each time. The Potency result with C2A and with CP185 was “inactive” throughout.
